Measurements published in PubChem BioAssay (NCATS).
Results filed as inconclusive are left out. Calls of active or inactive are those of the source. The call rests on the fitted dose curve; in most records, active means well fitted cell-killing curve with a large enough effect; inconclusive means small, poorly fitted or top-dose-only effect, or effect the other way; inactive means no such curve, though single readings can be large or run the other way.

Experiment: Quantitative High-Throughput drug screen in 47 multiple myeloma cell lines against the NCATS MIPE library collection: Delta47_JCRB cell viability assay (AID 1918925; further: nearly all actives have a fitted effect of over 45% in size)
Conditions: Delta47 myeloma viability, CellTiter-Glo ATP, 48 h; series mostly up to 45.8 µM; viability (% of DMSO): at the top concentration
Excerpt: PI: Beverly A. Mock Ph.D.
Laboratory of Cancer Biology and Genetics,
Center for Cancer Research, National Cancer Institute,
National Institute of Health, Bethesda, Maryland
Drug resistance and disease progression are common in multiple myeloma (MM) patients, underscoring the need for new therapeutic combinations. […] We hypothesized that effective combinations would reduce MYC expression and enhance p16 activity. […] These preclinical data identify potentially useful drug combinations for evaluation in drug-resistant MM and reveal potential mechanisms of combined drug sensitivity.
Described herein is the primary MIPE qHTS used to cherrypick compounds. Validated compounds were then further tested for potential synergistic activiy.
[1] Peat TJ, Gaikwad SM, Dubois W, Gyabaah-Kessie N, Zhang S, Gorjifard S, Phyo Z, Andres M, Hughitt VK, Simpson RM, Miller MA, Girvin AT, Taylor A, Williams D, D'Antonio N, Zhang Y, Rajagopalan A, Flietner E, Wilson K, Zhang X, Shinn P, Klumpp-Thomas C, McKnight C, Itkin Z, Chen L, Kazandijian D, Zhang J, Michalowski AM, Simmons JK, Keats J, Thomas CJ, Mock BA. Drug combinations identified by high-throughput screening promote cell cycle transition and upregulate Smad pathways in myeloma. Cancer Lett. 2023 Aug 1;568:216284. doi: 10.1016/j.canlet.2023.216284. Epub 2023 Jun 24. PMID: 37356470; PMCID: PMC10408729.
SEQUENCE No. (e.g., 1, 2, 3, etc.); […] (e.g., Cells, Incubation, Reagent, etc.); VALUE and DESCRIPTION.
1; Cells; 5 uL; white, solid bottom 1536-well Greiner assay plate.
2; Compounds; 23 nL; Kalypsis pin tool (Wako USA) equipped with a 1536-well pin head to transfer to the assay plates.
3; Incubation; 48 hours; 37C incubation.
4; Reagent;5uL; CellTiter Glo (Promega).
5; Detector; 425V; Luminescence; Viewlux PerkinElmer.
NOTES (numbers refer to Sequence numbers above)
1. The cell-based screening methods employed in this study were like those previously published. Briefly, the corresponding myeloma cell lines were screened in 1,536-well plates with 500 cells, 5-uL per well for inhibition of cell viability (assessed by measuring ATP levels with CellTiterGlo).
2. NCATS MIPE 4.0 library of approved and investigational drugs were added using the Kalypsis pin tool. Wells treated with DMSO only for 100% viability and media only wells for 0% viability were used as controls.
3. The assay plates were covered and incubated for 48 hours in a 37C, 5% CO2 incubator with controlled humidity.
4. After 48 hours, CellTilter-GloTM luminescent substrate mix (Promega) reagent was added to the assay plate and plates we incubated for 5 min at room temperature.
5. Signal was measured as median relative luminescence units on a ViewLux (PerkinElmer) multiplate reader.
[1] Heske CM, Davis MI, Baumgart JT, Wilson K, Gormally MV, Chen L, Zhang X, Ceribelli M, Duveau DY, Guha R, Ferrer M, Arnaldez FI, Ji J, Tran HL, Zhang Y, Mendoza A, Helman LJ, Thomas CJ. Matrix Screen Identifies Synergistic Combination of PARP Inhibitors and Nicotinamide Phosphoribosyltransferase (NAMPT) Inhibitors in Ewing Sarcoma. Clin Cancer Res. 2017 Dec 1;23(23):7301-7311. doi: 10.1158/1078-0432.CCR-17-1121. Epub 2017 Sep 12. PMID: 28899971; PMCID: PMC6636827.
Potency means the concentration at half of the fitted maximal effect.

Row | SMILES | viability (% of DMSO) | Potency
1 | O=C(O)Cn1nnc(-c2cc(N3CCC(Oc4cc(F)ccc4Br)CC3)no2)n1 | 96.6% (inactive) | 
2 | Cc1cc(Nc2cc(N3CCN(C)CC3)nc(C=Cc3ccccc3)n2)n[nH]1 |  | 3820 nM (active)
3 | Cc1cc(N2CCOCC2)cc2[nH]c(-c3c(NC[C@@H](O)c4cccc(Cl)c4)cc[nH]c3=O)nc12 |  | 66.2 nM (active)
4 | COc1cccc(-c2ccc(NC(=O)C3=C(C(=O)O)CCC3)c(F)c2)c1 | 134% (inactive) | 
5 | CC1(C)O[C@@H]2C[C@@H]3[C@H]4C[C@@H](F)C5=CC(=O)C=C[C@]5(C)[C@@]4(F)[C@@H](O)C[C@]3(C)[C@]2(C(=O)CO)O1 | 87.6% (inactive) | 
6 | COCCn1c2c([n+](Cc3cnccn3)c1C)C(=O)c1ccccc1C2=O |  | 16.6 nM (active)
7 | CC(=O)OCCN1C(=O)c2c(C)nc3ccc(S(=O)(=O)N4CCOCC4)cc3c2C1=O | 147% (inactive) | 
8 | COc1cccc2nc(-c3cccs3)nc(NN3C(=O)C=C(C)C3=O)c12 |  | 74.3 nM (active)
9 | CCCNC(=O)Nc1ccc(Oc2ncnc3cc(OC)c(OC)cc23)cc1Cl | 102% (inactive) | 
10 | CC=C1NC(=O)[C@H]2CSSCCC=C[C@H](CC(=O)N[C@H](C(C)C)C(=O)N2)OC(=O)[C@H](C(C)C)NC1=O |  | 16.6 nM (active)
11 | CC(=O)Nc1nc(C)c(-c2ccc(Cl)c(S(=O)(=O)NCCO)c2)s1 |  | 662 nM (active)
12 | CN(c1ncccc1CNc1nc(Nc2ccc3c(c2)CC(=O)N3)ncc1C(F)(F)F)S(C)(=O)=O |  | 3720 nM (active)
13 | CCOC(=O)C1=C(C)NC2=C(C(=O)CC(C)(C)C2)C1c1ccc(-c2ccccc2)cc1 (stereo not given) |  | 14800 nM (active)
14 | CC(C)(C)c1cc(C(C)(C)C)c(NC(=O)c2c[nH]c3ccccc3c2=O)cc1O | 118% (inactive) | 
15 | Cc1ccc(C(N)=O)cc1Nc1nccc(-c2cn(C(C)C)c3cnccc23)n1 |  | 3320 nM (active)
16 | Cc1ccc(-c2ncn(-c3ccc(Nc4nccc(-c5cccc(N6CCOCC6)c5)n4)cc3)n2)cn1 |  | 105 nM (active)
17 | CNC(=O)c1c(F)cccc1Nc1nc(Nc2cc3c(cc2OC)CCN3C(=O)CN(C)C)nc2[nH]ccc12 |  | 52.6 nM (active)
18 | COc1cc2c(NC3CCN(C(C)C)CC3)nc(C3CCCCC3)nc2cc1OCCCN1CCCC1 |  | 4690 nM (active)
19 | C=CC(=O)Nc1cccc(Oc2nc(Nc3ccc(N4CCN(C)CC4)cc3)ncc2Cl)c1 |  | 1870 nM (active)
20 | Cn1cc(-c2[nH]c3cc(NC(=O)[C@H](N)C4CCCCC4)cc4c3c2C=NNC4=O)cn1 |  | 935 nM (active)

Row | SMILES | viability (% of DMSO) | Potency
21 | CN(C)CC=CC(=O)Nc1cc2c(Nc3ccc(F)c(Cl)c3)ncnc2cc1O[C@H]1CCOC1 |  | 3720 nM (active)
22 | CN1CC[C@@H](c2c(O)cc(O)c3c(=O)cc(-c4ccccc4Cl)oc23)[C@@H](O)C1 |  | 66.2 nM (active)
23 | Cc1[nH]nc2ccc(-c3cncc(OC[C@@H](N)Cc4ccccc4)c3)cc12 |  | 526 nM (active)
24 | COc1cc2c(Nc3ccc(NC(=O)c4ccccc4)cc3)ncnc2cc1OCCCN1CCOCC1 |  | 8330 nM (active)
25 | O=C(CCCCCCC(=O)Nc1ccc([C@H]2O[C@@H](CSc3nc(-c4ccccc4)c(-c4ccccc4)o3)C[C@@H](c3ccc(CO)cc3)O2)cc1)NO |  | 11800 nM (active)
26 | CC(C)c1cnn2c(NCc3ccccc3)cc(N[C@@H](CO)[C@H](O)CO)nc12 |  | 166 nM (active)
27 | CCN(CC)CCNC(=O)c1ccc2nc(-c3ccccc3)c(-c3ccc(CN4CCC(n5c(=O)[nH]c6ccccc65)CC4)cc3)nc2c1 |  | 662 nM (active)
28 | c1ccc2c(CCNc3ccc(Nc4ccncc4)cc3)c[nH]c2c1 |  | 18700 nM (active)
29 | COc1ccc(F)c(F)c1C(=O)c1cnc(NC2CCN(S(C)(=O)=O)CC2)nc1N |  | 1180 nM (active)
30 | CC(C)(C)c1cnc(CSc2cnc(NC(=O)C3CCNCC3)s2)o1 |  | 264 nM (active)
31 | C[C@H]1C[C@@H]2[C@@H]([C@@H](O)C[C@@]3(C)[C@H]2CC[C@]3(O)C(=O)CO)[C@@]2(C)C=CC(=O)C=C12 | 82.3% (inactive) | 
32 | COc1ccc(CC2c3cc(OC)c(OC)cc3CC[N+]2(C)CCC(=O)OCCCCCOC(=O)CC[N+]2(C)CCc3cc(OC)c(OC)cc3C2Cc2ccc(OC)c(OC)c2)cc1OC (stereo not given) |  | 3280 nM (active)
33 | CCOc1cc2ncc(C#N)c(Nc3ccc(F)c(Cl)c3)c2cc1NC(=O)C=CCN(C)C |  | 6620 nM (active)
34 | CC(C)c1cc(-c2n[nH]c(=O)n2-c2ccc3c(ccn3C)c2)c(O)cc1O |  | 33.2 nM (active)
35 | CC(C)(O)c1cc2nc(-c3cnc(N)nc3)nc(N3CCOCC3)c2s1 |  | 29.6 nM (active)
36 | COc1cc2c(cc1-c1c(C)noc1C)ncc1[nH]c(=O)n([C@H](C)c3ccccn3)c12 |  | 418 nM (active)
37 | COC(=O)Nc1nc2ccc(C(=O)c3ccc(F)cc3)cc2[nH]1 |  | 418 nM (active)
38 | Cc1[nH]c2ccccc2c1CCNCc1ccc(C=CC(=O)NO)cc1 |  | 52.6 nM (active)
39 | Cc1ccc2nc(NC(=O)CSc3nc4c(c(=O)n3-c3ccccc3)SCC4)sc2c1 |  | 18700 nM (active)
40 | Nc1ccn([C@@H]2CS[C@H](CO)O2)c(=O)n1 |  | 42900 nM (active)
